In the supplement of paper PMC11732987, “Enantioselective OTUD7B fragment discovery through chemoproteomics screening and high-throughput optimisation” (Communications Chemistry, 2025):

Tests used:
Experiment in all cases: log2 ratio of Biotin-Ahx-Ub-VS probe labelling (fragment/DMSO); higher = less target engagement (more negative = stronger competition), active = hit call of the paper (q ≤ 0.05, log2 ratio ≤ -1)
Conditions in all cases: compound concentration: 200 uM; treatment time: 3 h
USP34 = USP34 (UniProt Q70CQ2)
Chain of USP34 (Q70CQ2 whole entry, the tested form may be a part): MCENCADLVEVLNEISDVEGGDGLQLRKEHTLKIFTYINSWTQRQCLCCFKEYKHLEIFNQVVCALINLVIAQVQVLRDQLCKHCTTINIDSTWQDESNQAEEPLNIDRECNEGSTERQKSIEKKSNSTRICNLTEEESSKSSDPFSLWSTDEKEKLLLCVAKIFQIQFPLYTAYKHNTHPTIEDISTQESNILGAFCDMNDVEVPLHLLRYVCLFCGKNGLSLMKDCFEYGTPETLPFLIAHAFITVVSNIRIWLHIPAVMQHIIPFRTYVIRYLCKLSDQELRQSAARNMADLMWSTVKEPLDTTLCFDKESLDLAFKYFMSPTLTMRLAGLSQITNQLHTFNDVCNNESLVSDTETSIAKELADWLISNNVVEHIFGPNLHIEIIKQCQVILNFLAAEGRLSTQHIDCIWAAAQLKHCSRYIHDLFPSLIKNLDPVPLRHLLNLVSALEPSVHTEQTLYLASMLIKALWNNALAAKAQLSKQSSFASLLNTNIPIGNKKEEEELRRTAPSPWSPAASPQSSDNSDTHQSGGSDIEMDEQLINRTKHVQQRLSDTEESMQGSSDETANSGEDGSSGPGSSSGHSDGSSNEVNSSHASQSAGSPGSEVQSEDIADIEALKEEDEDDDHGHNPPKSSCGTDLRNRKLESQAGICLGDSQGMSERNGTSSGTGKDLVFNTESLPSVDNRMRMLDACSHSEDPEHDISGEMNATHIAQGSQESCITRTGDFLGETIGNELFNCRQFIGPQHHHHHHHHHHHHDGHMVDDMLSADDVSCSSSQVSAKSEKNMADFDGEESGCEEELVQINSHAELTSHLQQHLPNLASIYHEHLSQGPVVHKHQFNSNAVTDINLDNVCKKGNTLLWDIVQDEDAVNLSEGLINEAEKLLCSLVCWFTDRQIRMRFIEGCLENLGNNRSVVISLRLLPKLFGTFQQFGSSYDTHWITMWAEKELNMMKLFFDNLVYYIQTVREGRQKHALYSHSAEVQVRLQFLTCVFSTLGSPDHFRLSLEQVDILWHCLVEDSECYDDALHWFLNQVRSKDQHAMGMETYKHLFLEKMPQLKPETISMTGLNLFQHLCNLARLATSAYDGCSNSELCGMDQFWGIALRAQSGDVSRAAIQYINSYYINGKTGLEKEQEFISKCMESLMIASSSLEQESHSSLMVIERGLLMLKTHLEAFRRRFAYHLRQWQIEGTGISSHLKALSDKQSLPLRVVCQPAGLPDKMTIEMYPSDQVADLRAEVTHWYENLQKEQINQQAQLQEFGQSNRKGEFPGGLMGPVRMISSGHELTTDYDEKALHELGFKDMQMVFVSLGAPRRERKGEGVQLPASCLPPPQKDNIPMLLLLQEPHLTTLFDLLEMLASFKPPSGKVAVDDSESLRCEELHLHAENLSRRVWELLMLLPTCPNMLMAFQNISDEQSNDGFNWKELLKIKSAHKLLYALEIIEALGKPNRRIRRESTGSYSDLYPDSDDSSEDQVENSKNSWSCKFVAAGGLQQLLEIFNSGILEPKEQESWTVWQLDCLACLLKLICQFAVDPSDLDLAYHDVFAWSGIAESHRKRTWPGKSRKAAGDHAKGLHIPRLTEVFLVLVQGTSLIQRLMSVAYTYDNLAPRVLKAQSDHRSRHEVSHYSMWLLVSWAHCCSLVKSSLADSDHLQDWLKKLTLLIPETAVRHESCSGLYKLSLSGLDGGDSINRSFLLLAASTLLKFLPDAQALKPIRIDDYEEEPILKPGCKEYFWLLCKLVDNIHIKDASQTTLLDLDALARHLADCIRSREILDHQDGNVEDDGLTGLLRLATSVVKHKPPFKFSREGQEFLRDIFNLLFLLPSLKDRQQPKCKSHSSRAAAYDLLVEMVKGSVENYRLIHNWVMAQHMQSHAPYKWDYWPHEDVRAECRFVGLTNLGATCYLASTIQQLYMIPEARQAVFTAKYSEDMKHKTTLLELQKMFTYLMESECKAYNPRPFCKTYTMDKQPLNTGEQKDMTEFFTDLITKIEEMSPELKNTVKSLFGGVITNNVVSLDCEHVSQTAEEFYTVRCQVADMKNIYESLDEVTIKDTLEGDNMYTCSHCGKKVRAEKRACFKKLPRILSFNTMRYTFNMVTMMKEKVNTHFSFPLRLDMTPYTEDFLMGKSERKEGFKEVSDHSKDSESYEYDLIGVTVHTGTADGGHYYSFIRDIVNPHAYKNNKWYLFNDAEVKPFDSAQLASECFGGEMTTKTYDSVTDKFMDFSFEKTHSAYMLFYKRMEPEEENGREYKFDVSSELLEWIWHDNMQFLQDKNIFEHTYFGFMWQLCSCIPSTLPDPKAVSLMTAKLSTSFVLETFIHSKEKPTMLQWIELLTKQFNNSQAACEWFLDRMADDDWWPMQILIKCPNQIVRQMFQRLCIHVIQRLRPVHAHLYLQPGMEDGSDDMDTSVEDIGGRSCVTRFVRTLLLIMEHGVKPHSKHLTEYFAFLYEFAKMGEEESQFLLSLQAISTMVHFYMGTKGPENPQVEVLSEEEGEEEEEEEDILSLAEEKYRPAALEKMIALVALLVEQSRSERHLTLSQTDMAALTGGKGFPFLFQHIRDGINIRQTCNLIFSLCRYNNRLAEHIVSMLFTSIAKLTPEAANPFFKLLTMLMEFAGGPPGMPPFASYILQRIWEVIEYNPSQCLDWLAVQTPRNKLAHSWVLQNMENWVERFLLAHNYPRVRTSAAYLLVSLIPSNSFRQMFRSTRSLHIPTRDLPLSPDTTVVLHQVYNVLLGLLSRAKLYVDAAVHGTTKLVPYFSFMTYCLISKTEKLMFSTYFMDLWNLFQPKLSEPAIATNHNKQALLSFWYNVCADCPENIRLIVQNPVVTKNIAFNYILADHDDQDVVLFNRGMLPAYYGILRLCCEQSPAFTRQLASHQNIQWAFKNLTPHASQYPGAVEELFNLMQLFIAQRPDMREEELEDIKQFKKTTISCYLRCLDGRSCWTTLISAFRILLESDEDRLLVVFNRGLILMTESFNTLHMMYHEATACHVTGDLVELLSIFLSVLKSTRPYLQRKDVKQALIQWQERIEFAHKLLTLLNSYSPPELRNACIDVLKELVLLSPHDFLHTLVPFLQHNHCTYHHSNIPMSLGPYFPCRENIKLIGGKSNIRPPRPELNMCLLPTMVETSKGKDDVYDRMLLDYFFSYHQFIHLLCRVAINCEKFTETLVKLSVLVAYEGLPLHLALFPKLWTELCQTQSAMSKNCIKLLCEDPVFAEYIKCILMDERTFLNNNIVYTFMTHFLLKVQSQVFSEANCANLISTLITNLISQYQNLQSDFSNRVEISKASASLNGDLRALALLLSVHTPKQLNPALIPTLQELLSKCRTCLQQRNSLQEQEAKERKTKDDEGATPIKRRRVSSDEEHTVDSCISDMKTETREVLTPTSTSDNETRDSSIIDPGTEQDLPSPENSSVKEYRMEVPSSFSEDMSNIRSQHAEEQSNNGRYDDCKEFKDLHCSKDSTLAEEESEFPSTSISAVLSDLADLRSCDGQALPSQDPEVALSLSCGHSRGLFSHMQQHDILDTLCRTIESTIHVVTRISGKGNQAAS
Method in brief: (§1)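 Fragment (200 µM) or vehicle was incubated for 3 h with triplicate HEK293T lysate samples of 495 µg, which were then treated with Biotin-Ahx-Ub-VS at 0.5 µM final for 1 h. Labelled DUBs were enriched on NeutrAvidin, digested with LysC and trypsin, and analysed by diaPASEF LC-MS/MS. Values are average log2 fragment/vehicle ratios from an unpaired t-test on global-median-normalised Spectronaut label-free quantities, using proteins with ≥2 unique peptides.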

USP36 = biological target: T1, USP36 (UniProt Q9P275)
T1 sequence (whole entry): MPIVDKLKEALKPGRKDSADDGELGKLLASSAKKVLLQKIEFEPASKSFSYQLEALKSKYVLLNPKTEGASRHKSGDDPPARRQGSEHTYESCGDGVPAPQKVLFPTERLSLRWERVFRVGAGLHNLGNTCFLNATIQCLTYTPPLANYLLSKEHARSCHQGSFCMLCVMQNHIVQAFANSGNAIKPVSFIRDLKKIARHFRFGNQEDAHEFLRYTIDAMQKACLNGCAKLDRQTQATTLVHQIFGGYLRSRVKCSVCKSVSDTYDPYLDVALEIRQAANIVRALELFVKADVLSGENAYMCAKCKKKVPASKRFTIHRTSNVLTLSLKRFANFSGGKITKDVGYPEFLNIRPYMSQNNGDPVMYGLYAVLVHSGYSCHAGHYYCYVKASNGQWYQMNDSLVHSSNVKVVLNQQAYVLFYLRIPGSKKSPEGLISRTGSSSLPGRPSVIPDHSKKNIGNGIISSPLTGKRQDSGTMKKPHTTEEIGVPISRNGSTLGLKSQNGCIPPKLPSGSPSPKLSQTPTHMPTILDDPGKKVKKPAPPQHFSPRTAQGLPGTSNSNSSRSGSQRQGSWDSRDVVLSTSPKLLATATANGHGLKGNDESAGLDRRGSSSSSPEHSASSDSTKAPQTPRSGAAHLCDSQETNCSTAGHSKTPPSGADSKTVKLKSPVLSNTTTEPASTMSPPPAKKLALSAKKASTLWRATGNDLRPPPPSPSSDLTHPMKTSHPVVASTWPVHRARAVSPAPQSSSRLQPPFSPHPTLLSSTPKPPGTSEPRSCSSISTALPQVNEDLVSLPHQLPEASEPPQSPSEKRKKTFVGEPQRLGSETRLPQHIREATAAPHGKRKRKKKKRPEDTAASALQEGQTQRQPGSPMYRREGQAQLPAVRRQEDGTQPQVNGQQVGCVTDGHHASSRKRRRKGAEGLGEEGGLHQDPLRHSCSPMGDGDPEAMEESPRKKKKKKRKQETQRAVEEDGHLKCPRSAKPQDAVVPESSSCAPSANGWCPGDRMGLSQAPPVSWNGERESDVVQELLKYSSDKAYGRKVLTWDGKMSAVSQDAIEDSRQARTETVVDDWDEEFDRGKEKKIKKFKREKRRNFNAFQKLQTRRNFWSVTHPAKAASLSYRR
Method in brief: as §1

USP38 = biological target: T2, USP38 (UniProt Q8NB14)
T2 sequence (whole entry): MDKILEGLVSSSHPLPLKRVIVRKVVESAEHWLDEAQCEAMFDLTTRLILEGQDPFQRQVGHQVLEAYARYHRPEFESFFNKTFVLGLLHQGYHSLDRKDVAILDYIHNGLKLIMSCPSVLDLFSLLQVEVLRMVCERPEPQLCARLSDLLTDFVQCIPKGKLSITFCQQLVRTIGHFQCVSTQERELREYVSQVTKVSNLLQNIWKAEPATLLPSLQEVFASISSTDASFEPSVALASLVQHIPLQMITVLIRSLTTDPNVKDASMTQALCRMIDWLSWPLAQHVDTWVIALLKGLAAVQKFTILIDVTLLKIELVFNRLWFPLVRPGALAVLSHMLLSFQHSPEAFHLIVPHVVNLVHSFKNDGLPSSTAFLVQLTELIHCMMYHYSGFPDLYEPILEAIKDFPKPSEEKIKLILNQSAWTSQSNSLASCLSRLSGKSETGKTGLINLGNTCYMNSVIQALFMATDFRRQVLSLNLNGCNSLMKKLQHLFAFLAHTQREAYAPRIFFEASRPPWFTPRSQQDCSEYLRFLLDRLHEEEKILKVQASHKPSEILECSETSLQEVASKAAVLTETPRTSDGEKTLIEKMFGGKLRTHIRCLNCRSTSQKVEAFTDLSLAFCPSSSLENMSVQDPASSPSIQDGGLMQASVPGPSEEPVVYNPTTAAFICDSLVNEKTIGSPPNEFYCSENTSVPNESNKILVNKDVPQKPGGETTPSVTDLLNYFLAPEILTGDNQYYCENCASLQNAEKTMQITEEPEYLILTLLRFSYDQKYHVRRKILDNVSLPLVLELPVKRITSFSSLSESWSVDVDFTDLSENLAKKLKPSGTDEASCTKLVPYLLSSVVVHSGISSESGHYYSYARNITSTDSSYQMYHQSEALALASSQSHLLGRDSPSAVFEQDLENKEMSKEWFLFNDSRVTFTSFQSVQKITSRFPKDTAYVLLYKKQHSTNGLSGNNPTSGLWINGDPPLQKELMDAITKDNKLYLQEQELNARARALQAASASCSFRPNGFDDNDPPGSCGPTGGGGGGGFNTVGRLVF
Method in brief: as §1

USP39 = biological target: T3, USP39 (UniProt Q53GS9)
T3 sequence (whole entry): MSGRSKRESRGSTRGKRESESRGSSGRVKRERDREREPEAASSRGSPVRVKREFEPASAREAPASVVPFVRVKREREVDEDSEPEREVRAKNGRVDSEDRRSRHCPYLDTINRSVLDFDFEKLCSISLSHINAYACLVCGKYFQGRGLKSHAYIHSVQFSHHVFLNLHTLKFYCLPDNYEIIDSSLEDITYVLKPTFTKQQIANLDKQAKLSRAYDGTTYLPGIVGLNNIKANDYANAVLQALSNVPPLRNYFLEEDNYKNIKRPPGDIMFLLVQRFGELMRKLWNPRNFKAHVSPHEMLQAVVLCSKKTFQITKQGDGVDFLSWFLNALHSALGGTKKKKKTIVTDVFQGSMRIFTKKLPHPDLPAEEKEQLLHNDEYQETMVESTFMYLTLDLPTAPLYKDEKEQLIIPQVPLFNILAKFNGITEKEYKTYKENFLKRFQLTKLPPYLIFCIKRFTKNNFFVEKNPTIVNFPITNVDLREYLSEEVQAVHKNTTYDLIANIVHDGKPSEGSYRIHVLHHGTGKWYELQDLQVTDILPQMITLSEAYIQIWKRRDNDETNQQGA
Method in brief: as §1

USP4 = biological target: T4, USP4 (UniProt Q13107)
T4 sequence (whole entry): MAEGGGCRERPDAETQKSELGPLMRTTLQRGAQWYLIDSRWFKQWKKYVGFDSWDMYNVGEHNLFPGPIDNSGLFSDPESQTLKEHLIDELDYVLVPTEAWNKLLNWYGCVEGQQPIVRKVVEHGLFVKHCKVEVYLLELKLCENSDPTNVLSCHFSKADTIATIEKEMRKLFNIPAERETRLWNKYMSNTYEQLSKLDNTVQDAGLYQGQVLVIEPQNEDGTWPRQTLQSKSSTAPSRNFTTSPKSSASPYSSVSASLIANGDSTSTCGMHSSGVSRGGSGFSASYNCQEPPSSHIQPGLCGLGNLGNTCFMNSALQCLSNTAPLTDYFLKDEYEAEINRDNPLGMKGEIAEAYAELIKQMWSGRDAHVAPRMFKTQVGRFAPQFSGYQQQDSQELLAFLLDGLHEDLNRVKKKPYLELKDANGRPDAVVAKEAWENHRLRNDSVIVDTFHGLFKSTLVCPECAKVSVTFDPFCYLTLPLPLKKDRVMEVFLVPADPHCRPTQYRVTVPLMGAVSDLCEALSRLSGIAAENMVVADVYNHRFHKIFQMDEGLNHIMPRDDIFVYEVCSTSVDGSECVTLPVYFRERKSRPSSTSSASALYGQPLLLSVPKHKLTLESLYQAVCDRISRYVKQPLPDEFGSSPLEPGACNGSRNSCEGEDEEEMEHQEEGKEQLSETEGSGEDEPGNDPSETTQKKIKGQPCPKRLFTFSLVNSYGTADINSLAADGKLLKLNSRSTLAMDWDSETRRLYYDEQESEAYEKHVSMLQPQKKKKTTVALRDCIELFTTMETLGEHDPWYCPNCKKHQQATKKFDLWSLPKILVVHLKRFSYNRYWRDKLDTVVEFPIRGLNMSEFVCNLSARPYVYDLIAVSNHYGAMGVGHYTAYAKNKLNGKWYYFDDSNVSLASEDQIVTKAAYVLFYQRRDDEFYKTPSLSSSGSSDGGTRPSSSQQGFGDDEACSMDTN
Method in brief: as §1

Measured: log2 ratio of Biotin-Ahx-Ub-VS probe labelling

COc1cc(Cl)c(C)cc1NC(=O)CCl
inactive: USP34 -0.327 | USP36 -0.122 | USP38 -0.241 | USP39 -0.366 | USP4 -0.423
